Test results: PubChem BioAssay
Activity calls are given as the source filed them.

Tests used:
[1] = binders of probe aFSTL3 on microarray, primary screen, stem cell growth factor project, biochemical, small-molecule microarray, fluorescence 635/667 (AID 1064); conditions: higher = more signal;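 further: measures binding of the biotinylated anti-FSTL3 antibody to printed compounds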
[2] = binders from COS7 lysate, DM2A8 probe, primary screen, torsin A project, cell lysate, small-molecule microarray, fluorescence 635/667 (AID 1065); conditions: higher = more signal, COS7 lysate expressing mutant human TOR1A
[3] = binders of probe aFGF2 on microarray, primary screen, stem cell growth factor project, biochemical, small-molecule microarray, fluorescence 635/667 (AID 1067); conditions: higher = more signal;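 further: measures binding of biotinylated aFGF2 protein to printed compounds on slides; z-score merges feature fluorescence and signal-to-noise across triplicate slides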
[4] = binders of probe aFGF10 on microarray, primary screen, stem cell growth factor project, biochemical, small-molecule microarray, fluorescence 635/667 (AID 1071); conditions: higher = more signal;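 further: score merges 667 nm spot intensity and signal to noise from triplicate slides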
[5] = target: Neurogenic locus notch homolog protein 2 (Homo sapiens) (UniProt Q04721); test: Notch2 binders on small-molecule microarrays, primary screen, biochemical, small-molecule microarray, 635 nm fluorescence, stem cell growth factors (AID 1073); conditions: Notch2 binding, higher = more signal
[6] = target: Pro-neuregulin-1, membrane-bound isoform (Homo sapiens) (UniProt Q02297); test: NRG1 binders on small-molecule microarrays, primary screen, psychiatric disease protein project, biochemical, small-molecule microarray, fluorescence 635/667 (AID 1075); conditions: NRG1 binding, 635 nm fluorescence, higher = more signal;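 further: score combines 667 nm spot fluorescence with signal to noise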
Sequence of Pro-neuregulin-1, membrane-bound isoform (Homo sapiens) (Q02297 whole entry, looked up, the tested form may be a part, canonical isoform): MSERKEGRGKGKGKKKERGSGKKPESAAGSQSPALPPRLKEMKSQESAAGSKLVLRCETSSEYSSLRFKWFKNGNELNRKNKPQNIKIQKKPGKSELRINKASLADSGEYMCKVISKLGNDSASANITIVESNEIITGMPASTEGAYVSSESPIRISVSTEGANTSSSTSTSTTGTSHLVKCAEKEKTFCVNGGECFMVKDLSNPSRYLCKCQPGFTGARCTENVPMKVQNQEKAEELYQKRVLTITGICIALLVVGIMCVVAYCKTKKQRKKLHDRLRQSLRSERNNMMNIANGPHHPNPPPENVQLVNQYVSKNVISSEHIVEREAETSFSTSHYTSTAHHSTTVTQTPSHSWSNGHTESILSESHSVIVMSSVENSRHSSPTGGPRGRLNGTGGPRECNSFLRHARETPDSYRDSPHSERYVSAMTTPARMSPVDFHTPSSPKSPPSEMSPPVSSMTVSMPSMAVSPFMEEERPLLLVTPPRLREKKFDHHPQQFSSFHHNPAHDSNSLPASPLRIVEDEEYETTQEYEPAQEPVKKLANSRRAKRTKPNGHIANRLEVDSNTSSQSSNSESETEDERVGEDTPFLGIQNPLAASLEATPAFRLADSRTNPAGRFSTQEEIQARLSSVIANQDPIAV

[7] = tested on: Neuregulin-1 EGF-like domain; test: binders of neuregulin-1 EGF-like domain, primary screen, biochemical, small-molecule microarray, 635 nm fluorescence (AID 1081); conditions: small-molecule microarray binding, higher = more signal;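 further: binding of the protein to compounds printed on small-molecule microarray slides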
[8] = FRG1 promoter luciferase signal modulators, primary screen, FRG1 inhibition for FSHD, cell-based, C2C12 myotubes, firefly/Renilla luciferase, luminescence (AID 1084); conditions: higher = more signal, called active from +8 up or from −8 down
[9] = binders of probe aFST on microarray, primary screen, stem cell growth factor project, biochemical, small-molecule microarray, fluorescence 635/667 (AID 1086); conditions: higher = more signal;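 further: score merges 667 nm fluorescence with signal-to-noise of each printed compound spot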
[10] = binders of probe aHhip on microarray, primary screen, stem cell growth factor project, biochemical, small-molecule microarray, fluorescence 635/667 (AID 1087); conditions: higher = more signal;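 further: score merges spot fluorescence at 667nm with spot signal to noise ratio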
[11] = tested on: PRMT1 (protein arginine N-methyltransferase 1); test: PRMT1 binders on small-molecule microarrays, primary screen, biochemical, small-molecule microarray, 635 nm fluorescence (AID 1088); conditions: small-molecule microarray binding, higher = more signal;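 further: binding of Prmt1 protein to compounds spotted on small-molecule microarray slides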
[12] = yeast growth modulation, basal conditions, primary screen, YJM789 clinical isolate, OD600, 24 h (AID 1089);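 further: growth of clinical yeast isolate S. cerevisiae YJM 789 seeded 1000 cells per well; test concentration not given here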; conditions: S. cerevisiae YJM789 growth, higher = more signal, called active from +8 up or from −8 down
[13] = fission yeast growth modulation, primary screen, strain 972, OD600, 24 h, no modulator (AID 1090);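 further: basal condition with compound alone and no growth modifier present; test concentration not given here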; conditions: S. pombe 972 growth, higher = more signal, called active from +8 up or from −8 down
[14] = S. cerevisiae growth modulation with rapamycin, primary screen, strain BY4716, OD600, 96 h (AID 1091); conditions: higher = more signal, called active from +8 up or from −8 down; further: test concentration not given here
[15] = target: Torsin-1A-interacting protein 2 (Homo sapiens) (UniProt Q8NFQ8); test: LULL1 binders on small-molecule microarray, primary screen, cell lysate, human LULL1 lysate, 635/667 nm fluorescence (AID 1092); conditions: hLULL1 lysate binding, 635 nm fluorescence, higher = more signal;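 further: probe is lysate of COS7 cells overexpressing human LULL1; score merges per-feature 667 nm fluorescence with signal-to-noise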
Sequence of Torsin-1A-interacting protein 2 (Homo sapiens) (Q8NFQ8 whole entry, looked up): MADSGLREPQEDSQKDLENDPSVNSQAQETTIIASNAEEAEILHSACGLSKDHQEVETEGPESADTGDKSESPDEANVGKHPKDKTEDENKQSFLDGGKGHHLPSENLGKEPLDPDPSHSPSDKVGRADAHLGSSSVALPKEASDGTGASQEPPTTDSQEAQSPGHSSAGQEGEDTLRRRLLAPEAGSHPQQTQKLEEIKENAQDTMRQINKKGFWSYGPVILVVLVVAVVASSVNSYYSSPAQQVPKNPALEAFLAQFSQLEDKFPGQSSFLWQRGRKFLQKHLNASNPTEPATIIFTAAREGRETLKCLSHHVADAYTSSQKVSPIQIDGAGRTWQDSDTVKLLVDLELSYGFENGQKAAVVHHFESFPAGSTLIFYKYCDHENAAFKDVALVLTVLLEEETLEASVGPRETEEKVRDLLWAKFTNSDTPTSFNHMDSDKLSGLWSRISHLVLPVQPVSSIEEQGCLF

[16] = E. coli growth modulation, two-sided OD650, primary screen, E. coli filamentation project, strain DRC41, 24 h (AID 1093); conditions: OD650, 24 h, higher = more signal, called active from +8 up or from −8 down;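 further: MC1000 strain lacking acrAB efflux and sulA so SOS filamentation is blocked; test concentration not given here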
[17] = small-molecule microarray binders of probe aLefty2, primary screen, biochemical, biotinylated probe, 635/667 nm fluorescence (AID 1094); conditions: higher = more signal;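 further: score merges spot fluorescence near 667 nm with spot signal-to-noise ratio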
[18] = tested on: Noggin (protein binding on small-molecule microarray); test: Noggin binders on small-molecule microarray, primary screen, biochemical, 635/667 nm fluorescence (AID 1095); conditions: 635 nm fluorescence, higher = more signal;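 further: score merges 667 nm feature fluorescence with signal to noise over triplicate slides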
[19] = target: Neurogenic locus notch homolog protein 3 (Homo sapiens) (UniProt Q9UM47); test: NOTCH3 binders on small-molecule microarray, primary screen, biochemical, 635/667 nm fluorescence (AID 1096); conditions: NOTCH3 binding, 635 nm fluorescence, higher = more signal
Sequence of Neurogenic locus notch homolog protein 3 (Homo sapiens) (Q9UM47 whole entry, looked up): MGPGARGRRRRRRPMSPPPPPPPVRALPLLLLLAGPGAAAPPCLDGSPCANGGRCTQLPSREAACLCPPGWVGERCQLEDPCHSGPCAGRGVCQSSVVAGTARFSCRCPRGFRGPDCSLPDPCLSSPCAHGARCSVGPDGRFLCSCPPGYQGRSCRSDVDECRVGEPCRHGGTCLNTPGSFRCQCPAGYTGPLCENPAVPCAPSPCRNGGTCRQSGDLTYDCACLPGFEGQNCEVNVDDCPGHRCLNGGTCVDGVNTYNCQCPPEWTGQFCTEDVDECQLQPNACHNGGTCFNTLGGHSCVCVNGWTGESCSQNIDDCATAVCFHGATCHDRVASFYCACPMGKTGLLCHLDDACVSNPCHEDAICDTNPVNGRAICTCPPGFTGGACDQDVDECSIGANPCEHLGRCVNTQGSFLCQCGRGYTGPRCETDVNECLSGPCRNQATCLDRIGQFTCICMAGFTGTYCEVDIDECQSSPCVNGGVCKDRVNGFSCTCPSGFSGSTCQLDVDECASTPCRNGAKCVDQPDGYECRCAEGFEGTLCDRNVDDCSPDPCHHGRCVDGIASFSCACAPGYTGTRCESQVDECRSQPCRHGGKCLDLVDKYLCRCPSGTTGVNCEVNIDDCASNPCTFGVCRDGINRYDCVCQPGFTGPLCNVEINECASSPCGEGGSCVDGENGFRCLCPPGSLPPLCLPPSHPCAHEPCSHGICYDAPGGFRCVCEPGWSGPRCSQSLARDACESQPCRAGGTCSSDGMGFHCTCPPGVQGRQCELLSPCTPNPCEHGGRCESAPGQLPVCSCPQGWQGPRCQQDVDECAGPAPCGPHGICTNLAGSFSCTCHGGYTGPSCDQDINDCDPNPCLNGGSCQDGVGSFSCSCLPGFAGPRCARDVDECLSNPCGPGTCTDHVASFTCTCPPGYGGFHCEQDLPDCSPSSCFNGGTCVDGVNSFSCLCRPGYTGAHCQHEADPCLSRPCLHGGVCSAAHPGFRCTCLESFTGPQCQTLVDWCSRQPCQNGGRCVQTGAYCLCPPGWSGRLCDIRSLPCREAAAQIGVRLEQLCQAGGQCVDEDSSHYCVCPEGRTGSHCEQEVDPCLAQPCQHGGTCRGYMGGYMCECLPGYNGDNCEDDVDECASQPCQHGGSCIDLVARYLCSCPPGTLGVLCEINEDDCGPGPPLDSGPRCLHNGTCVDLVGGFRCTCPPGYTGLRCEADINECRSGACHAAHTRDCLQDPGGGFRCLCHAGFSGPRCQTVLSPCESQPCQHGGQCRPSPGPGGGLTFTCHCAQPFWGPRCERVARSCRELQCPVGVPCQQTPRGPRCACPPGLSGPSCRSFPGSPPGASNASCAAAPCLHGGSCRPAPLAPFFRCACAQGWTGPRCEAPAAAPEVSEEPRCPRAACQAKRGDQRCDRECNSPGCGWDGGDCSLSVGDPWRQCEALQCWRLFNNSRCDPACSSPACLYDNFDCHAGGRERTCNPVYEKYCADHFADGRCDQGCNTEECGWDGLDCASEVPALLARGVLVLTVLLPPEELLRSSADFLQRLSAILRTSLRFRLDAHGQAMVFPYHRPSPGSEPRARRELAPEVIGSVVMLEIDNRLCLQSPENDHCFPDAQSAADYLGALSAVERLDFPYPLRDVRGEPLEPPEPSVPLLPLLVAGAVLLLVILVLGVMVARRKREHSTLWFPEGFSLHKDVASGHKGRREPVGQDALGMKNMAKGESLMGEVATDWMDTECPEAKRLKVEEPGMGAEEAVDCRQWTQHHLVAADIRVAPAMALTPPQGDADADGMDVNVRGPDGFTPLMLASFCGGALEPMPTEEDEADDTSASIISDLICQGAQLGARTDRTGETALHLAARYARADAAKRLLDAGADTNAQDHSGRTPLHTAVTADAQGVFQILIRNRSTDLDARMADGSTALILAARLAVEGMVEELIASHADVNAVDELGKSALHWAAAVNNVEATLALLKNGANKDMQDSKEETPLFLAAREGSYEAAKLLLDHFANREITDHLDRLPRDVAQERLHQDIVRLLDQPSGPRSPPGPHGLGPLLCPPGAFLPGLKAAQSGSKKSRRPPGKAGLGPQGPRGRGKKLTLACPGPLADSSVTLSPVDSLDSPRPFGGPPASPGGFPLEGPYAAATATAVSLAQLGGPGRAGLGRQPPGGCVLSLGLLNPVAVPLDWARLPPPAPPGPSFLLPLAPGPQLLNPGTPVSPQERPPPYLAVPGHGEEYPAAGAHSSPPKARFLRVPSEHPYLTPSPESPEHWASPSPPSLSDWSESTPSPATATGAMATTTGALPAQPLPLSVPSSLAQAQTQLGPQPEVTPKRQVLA

[20] = small-molecule microarray binders of probe aEGFR, primary screen, biochemical, biotinylated probe, 635/667 nm fluorescence (AID 1097); conditions: higher = more signal;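 further: probe is a biotinylated anti-EGFR antibody binding compounds printed on slides; score combines fluorescence near 667 nm and signal to noise of each spot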

Compound | composite z-score [1] | composite z-score [2] | composite z-score [3] | composite z-score [4] | composite z-score [5] | composite z-score [6] | composite z-score [7] | z-score [8] | composite z-score [9] | composite z-score [10] | composite z-score [11] | z-score [12] | z-score [13] | z-score [14] | composite z-score [15] | z-score [16] | composite z-score [17] | composite z-score [18] | composite z-score [19] | composite z-score [20]
COCCOC(=O)N1C(=O)[C@@]2(c3ccccc31)[C@H](C(=O)N1CCN(c3ncccn3)CC1)[C@H]1C(=O)O[C@H](c3ccccc3)[C@H](c3ccccc3)N1[C@@H]2c1ccc(OCCO)cc1 | 0.213 | 0.295 | 0.0043 | 1.13 | 1.29 | 1.2 | 1.28 | 0.795 (inactive) | 0.593 | 0.388 | 1.56 | 2.53 (inactive) | 1.1 (inactive) | 5.84 (inactive) | 2.56 | 1.75 (inactive) | 0.309 | 0.57 | 0.817 | 0.325
Cc1ccc(S[C@]2(C(=O)NC(C)C)CC(=O)N(Cc3ccccc3C(F)(F)F)[C@@H]2c2ccc(CO)cc2I)cc1 | 1.01 | -0.685 | -0.0924 | -0.545 | -1.67 | 1.91 | 1.17 | -0.62 (inactive) | -0.415 | -0.274 | 1.13 | -2.32 (inactive) | -4.49 (inactive) | 1.18 (inactive) | 0.515 | -1.73 (inactive) | 0.0844 | -0.76 | -0.669 | -0.283
CN1C(=O)C2C=CC(C(O)c3c(F)cccc3Cl)N(Nc3ccccc3)C2C1=O (stereo not given) | -0.196 | -0.198 | 0.171 | 0.334 | 1.55 | 1.84 | 1.1 | 0.433 (inactive) | 0.878 | -0.0346 | 1.04 | -0.0908 (inactive) | 1.19 (inactive) | 0.437 (inactive) | 3.44 | -0.757 (inactive) | 0.244 | 0.0319 | 1.07 | 0.0562
CC(C)C(O)C1C=CC2C(=O)N(C)C(=O)C2N1Nc1ccccc1 (stereo not given) | 0.383 | 0.681 | 0.364 | 0.914 | 1.69 | 1.19 | 1.37 | 2.73 (inactive) | 1.35 | 0.67 | 0.694 | 0.324 (inactive) | -0.163 (inactive) | 0.204 (inactive) | 3.3 | -0.381 (inactive) | 0.873 | 0.206 | 0.707 | 0.515
COCCOC(=O)N1C(=O)[C@@]2(c3cc(C#Cc4ccc(OC)cc4)ccc31)[C@H](C(=O)N1CCCCCCC1)[C@H]1C(=O)O[C@H](c3ccccc3)[C@H](c3ccccc3)N1[C@@H]2c1ccc(O)cc1 | 2.75 | 0.294 | 0.125 | 0.479 | 0.565 | 0.114 | 1.13 | 1.09 (inactive) | 2.06 | 0.615 | 1.47 | -0.194 (inactive) | 0.318 (inactive) | 2.3 (inactive) | 1.79 | 0.551 (inactive) | 0.834 | 0.674 | 0.709 | 0.0577
COc1ccc(NN2C(C(O)c3ccco3)C=CC3C(=O)N(C4CCCCC4)C(=O)C32)cc1 (stereo not given) | -0.0934 | 1.14 | -0.051 | 1.12 | 1.36 | 0.95 | 1.15 | 0.592 (inactive) | 1.51 | 0.0216 | 1.56 | 0.0039 (inactive) | -0.134 (inactive) | 0.705 (inactive) | 3.06 | -0.465 (inactive) | 0.0405 | 0.89 | 1.03 | 0.191
O=C1O[C@@H](c2ccccc2)[C@@H](c2ccccc2)N2[C@@H](c3ccc(O)cc3)[C@]3(C(=O)Nc4ccc(C#CCCO)cc43)[C@@H](C(=O)NC[C@H](O)c3ccccc3)[C@H]12 | 0.239 | 0.762 | -0.206 | -0.812 | -0.724 | 0.381 | 1 | -0.233 (inactive) | -0.0873 | -0.134 | 0.581 | 0.235 (inactive) | -0.137 (inactive) | 0.914 (inactive) | 2.9 | 0.231 (inactive) | -0.112 | 1.11 | -0.494 | -0.202
O=C(O)[C@]1(Cc2ccccc2)N=C(c2ccc(OCCCO)cc2)O[C@@H]1c1ccccc1 | 0.428 | -1.31 | -0.135 | -0.321 | 0.0148 | 1.45 | 0.847 | -0.737 (inactive) | 0.378 | -0.164 | -1.27 | 0.624 (inactive) | -0.695 (inactive) | 0.286 (inactive) | 1.55 | 0.377 (inactive) | -0.143 | -0.849 | -0.786 | -0.208
C=CC[C@@]1(C(=O)O)N=C(c2ccc(OCCCO)cc2)O[C@@H]1c1ccccc1 | 0.522 | 3.13 | 0.206 | 0.553 | 0.63 | 2.08 | 1.34 | 0.19 (inactive) | -0.55 | 0.212 | 1.11 | 0.639 (inactive) | -2.39 (inactive) | -0.203 (inactive) | 3.22 | 0.572 (inactive) | -0.166 | -0.0356 | -0.645 | -0.315
COC(=O)[C@@]1(Cc2ccccc2)[C@H]2c3cc(C(=O)N4CCCC4)n(Cc4cc(F)cc5c4OCOC5)c3C[C@H]2CN1C(=O)c1ccccc1 | 0.752 | -0.234 | 0.356 | 0.762 | 1.73 | 1.1 | 1.22 | -0.223 (inactive) | 0.929 | -0.0905 | -0.149 | 1.33 (inactive) | 1.17 (inactive) | 0.509 (inactive) | 3.29 | -0.542 (inactive) | 0.331 | -0.584 | 0.924 | 0.115
